The target of experiment [1] is Rap guanine nucleotide exchange factor 3 (Homo sapiens) (UniProt O95398). Kind of experiment: Confirmatory qHTS for antagonist of cAMP-regulated guanine nucleotide exchange factor 3 (EPAC1) (AID 1645880). Note: nearly all actives have a fitted effect of over 55% in size. Note: potency is the fitted concentration of half-maximal effect. A digest of the protocol: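 Released BODIPY-GDP fluoresces less than Rap1-bound BODIPY-GDP; the signal is followed at 480/540 nm at 5-min intervals over 30 min, after 5 min at room temperature. Reactions contain 100 nM EPAC1, 250 nM RAP1B-BODIPY-GDP and 50 uM GDP; results are normalized to ATA and DMSO.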
Background: In qHTS, concentration-response curves come from the screen itself.

The target is the same in experiment [2]. The experiment is described as follows: Confirmatory qHTS for agonist of cAMP-regulated guanine nucleotide exchange factor 3 (EPAC1) (AID 1645881).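 Note: EPAC1 catalysed release of BODIPY-GDP from Rap1B seen as fluorescence loss; 100% = effect of cAMP agonist control; nearly all actives have a fitted effect of over 75% in size.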
For experiment [3], the target named is Rap guanine nucleotide exchange factor 4 (Homo sapiens) (UniProt Q8WZA2). The experiment is described as follows: Confirmatory qHTS for agonist of cAMP-regulated guanine nucleotide exchange factor 4 (EPAC2) (AID 1645884).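 Note: nucleotide exchange releases bodipy-GDP from Rap1 and this lowers its fluorescence; % is set by controls: 0 for no effect and ±100 for the full control effect; nearly all actives have a fitted effect of over 65% in size.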
Experiment [4] has the same target. Kind of experiment: Confirmatory qHTS for antagonist of cAMP-regulated guanine nucleotide exchange factor 4 (EPAC2) (AID 1645885). For activity change, negative = inhibition: % is set by controls: 0 for no effect and ±100 for the full control effect. Note: nearly all actives have a fitted effect of over 25% in size. Note: potency is the fitted concentration of half-maximal effect.
Experiment [5] addresses Rap guanine nucleotide exchange factor 3 (Homo sapiens) (UniProt O95398). Kind of experiment: Counterscreen qHTS for antagonist of cAMP-regulated guanine nucleotide exchange factor 3 (EPAC1) (AID 1645888). Note: % of control where 0% means no effect. A digest of the protocol: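 Rap1B-BODIPY-GDP 250 nM + GDP 50 uM; cpds 7-pt, final 9.74 nM–152 uM (activator mode) or from 7.32 nM upwards (inhibitor mode); RT; FI 480/540 nm at 5 and 30 min, then ± cAMP, reread.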

22 compounds from PubChem BioAssay (NCATS) can be followed below.

Results filed as inconclusive are left out. Values without a mark were called inactive. The source made the active and inactive calls. Calls come from the whole dose curve; as a rule, active = well fitted curve in the direction sought with a large enough effect; inconclusive = small, poorly fitted or top-dose-only effect, or another doubt; inactive = no such curve, though single readings can be large; an effect the other way counts as inactive or inconclusive.

Sequence of Rap guanine nucleotide exchange factor 3 (Homo sapiens) (O95398 whole entry, looked up): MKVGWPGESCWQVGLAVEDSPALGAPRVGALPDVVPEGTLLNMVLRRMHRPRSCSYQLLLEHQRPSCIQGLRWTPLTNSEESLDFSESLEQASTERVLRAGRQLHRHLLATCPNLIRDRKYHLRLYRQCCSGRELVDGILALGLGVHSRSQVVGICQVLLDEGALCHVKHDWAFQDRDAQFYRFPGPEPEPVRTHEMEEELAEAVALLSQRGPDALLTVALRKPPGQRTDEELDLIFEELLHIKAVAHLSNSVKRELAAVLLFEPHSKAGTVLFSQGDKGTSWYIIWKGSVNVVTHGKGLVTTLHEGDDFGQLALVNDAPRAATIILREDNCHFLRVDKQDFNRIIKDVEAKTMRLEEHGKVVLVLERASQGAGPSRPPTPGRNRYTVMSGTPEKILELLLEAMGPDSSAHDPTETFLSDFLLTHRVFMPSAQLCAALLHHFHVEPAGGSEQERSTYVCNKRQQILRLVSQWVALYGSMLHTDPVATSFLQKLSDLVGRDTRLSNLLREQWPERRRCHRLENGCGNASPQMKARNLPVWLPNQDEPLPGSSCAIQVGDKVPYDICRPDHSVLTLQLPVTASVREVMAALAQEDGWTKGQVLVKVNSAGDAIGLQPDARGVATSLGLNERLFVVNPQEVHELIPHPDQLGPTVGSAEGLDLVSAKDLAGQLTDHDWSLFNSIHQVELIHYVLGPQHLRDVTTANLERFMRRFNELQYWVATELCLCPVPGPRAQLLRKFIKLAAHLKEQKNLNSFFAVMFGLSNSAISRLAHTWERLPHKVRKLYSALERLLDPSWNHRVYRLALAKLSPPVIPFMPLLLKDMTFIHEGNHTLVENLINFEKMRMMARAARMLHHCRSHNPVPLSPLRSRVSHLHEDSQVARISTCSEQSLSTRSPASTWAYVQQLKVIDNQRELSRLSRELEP
Sequence of Rap guanine nucleotide exchange factor 4 (Homo sapiens) (Q8WZA2 whole entry, looked up): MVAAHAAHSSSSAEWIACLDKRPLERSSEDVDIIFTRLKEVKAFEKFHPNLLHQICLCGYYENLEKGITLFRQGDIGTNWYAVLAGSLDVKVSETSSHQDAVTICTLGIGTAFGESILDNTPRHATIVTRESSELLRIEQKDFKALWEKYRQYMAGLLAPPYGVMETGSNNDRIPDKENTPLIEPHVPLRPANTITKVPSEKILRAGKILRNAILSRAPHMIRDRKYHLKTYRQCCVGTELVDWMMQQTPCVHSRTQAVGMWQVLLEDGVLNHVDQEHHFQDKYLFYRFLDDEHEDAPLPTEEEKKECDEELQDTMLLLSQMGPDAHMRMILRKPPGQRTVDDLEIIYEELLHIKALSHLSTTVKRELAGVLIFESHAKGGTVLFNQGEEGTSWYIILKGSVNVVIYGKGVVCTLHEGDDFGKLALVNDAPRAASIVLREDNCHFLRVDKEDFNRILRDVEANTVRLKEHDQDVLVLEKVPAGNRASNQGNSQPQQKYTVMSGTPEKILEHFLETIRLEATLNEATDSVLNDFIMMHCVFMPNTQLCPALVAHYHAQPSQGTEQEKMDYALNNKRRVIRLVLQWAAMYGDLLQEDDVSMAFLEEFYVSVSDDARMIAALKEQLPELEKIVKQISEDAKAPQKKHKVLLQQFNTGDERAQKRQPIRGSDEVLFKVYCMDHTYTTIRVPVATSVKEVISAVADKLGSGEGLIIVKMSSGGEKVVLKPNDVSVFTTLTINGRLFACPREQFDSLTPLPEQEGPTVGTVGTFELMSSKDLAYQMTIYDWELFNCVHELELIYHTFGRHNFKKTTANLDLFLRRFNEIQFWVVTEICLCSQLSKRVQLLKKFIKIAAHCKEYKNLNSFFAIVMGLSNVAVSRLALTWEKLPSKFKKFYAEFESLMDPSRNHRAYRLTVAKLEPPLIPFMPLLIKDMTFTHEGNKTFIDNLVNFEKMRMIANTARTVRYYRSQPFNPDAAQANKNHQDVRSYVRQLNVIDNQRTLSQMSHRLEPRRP

Consider `Nn1cnnc1N/N=C/c1ccc(Cl)c([N+](=O)[O-])c1`, for which the Potency result in experiment [1], in experiment [2], in experiment [3], in experiment [4] and in experiment [5] was “inactive” each time.
Regarding `Clc1ccc(CSc2nnc(-c3ccncc3)s2)cc1`, the Potency result in experiment [1], in experiment [2], in experiment [3], in experiment [4] and in experiment [5] was “inactive” in each case.
With `CCCCN1C(=O)C(CC(=O)NC2CCCCC2)CC(C(=O)N2CCCCCC2)=C1C` (stereo not given), the Potency entry in experiment [1], in experiment [2] and in experiment [4] was “inactive” each time. Moreover, the activation in experiment [3] was 8.48% [at 17.1 µM, percent relative to cAMP agonist control]. Besides, the activity change, negative = inhibition in experiment [5] is -2.29% [at 30.8 µM].
Regarding `O=C(Nc1ccccn1)c1cccc(S(=O)(=O)N2CCc3ccccc3C2)c1`, the Potency entry in experiment [1], in experiment [2], in experiment [3], in experiment [4] and in experiment [5] was “inactive” in each case.
`COc1cc2c(-c3ccc4c(c3)OCO4)c(-c3ccsc3)oc(=O)c2cc1OC`: the Potency entry in experiment [1], in experiment [2] and in experiment [4] was “inactive” each time. Further, the activation in experiment [3] was 13.2% [at 17.1 µM, percent relative to cAMP agonist control]. The activity change, negative = inhibition in experiment [5] was 10.4% [at 30.8 µM].
For the compound `COC(=O)c1c(NC(=O)c2c(OC)cccc2OC)sc2c1CCCC2`, the Potency result in experiment [1], in experiment [2], in experiment [3], in experiment [4] and in experiment [5] was “inactive” throughout.
`COC(=O)C1=CN(Cc2ccc(OC)c(OC)c2)C=C(C(=O)OC)C1c1cccc(F)c1`: the Potency entry in experiment [1], in experiment [2], in experiment [3], in experiment [4] and in experiment [5] was “inactive” each time.
Take `Cc1ccc(C)c(S(=O)(=O)/N=C2\C=C(NS(=O)(=O)c3ccccc3)C(=O)c3ccccc32)c1`: the Potency in experiment [1] is 22.4 µM (active). The Potency entry in experiment [2] and in experiment [4] was “inactive” in each case. In experiment [3], the activation was 3.6% [at 17.1 µM, percent relative to cAMP agonist control]. In experiment [5], the activity change, negative = inhibition is -11.3% [at 30.8 µM].
Consider `Clc1ccc(NCc2nc3ccccc3n2CCOc2ccccc2)cc1`, for which the Potency entry in experiment [1], in experiment [2], in experiment [3] and in experiment [5] was “inactive” each time. Further, the outcome in experiment [4] is “inactive [at 12.7 µM]”.
Turning to `Oc1ccc(-c2csc(Nc3cccnc3)n2)cc1`, the Potency result in experiment [1], in experiment [2] and in experiment [4] was “inactive” in each case. Besides, the activation in experiment [3] was 0.321% [at 17.1 µM, percent relative to cAMP agonist control]. Further, in experiment [5], the activity change, negative = inhibition was -8.51% [at 30.8 µM].
For the compound `Cc1cccc(C(=O)Nc2cccc(C(=O)N/N=C/c3cccc(C)n3)c2)c1`, the Potency entry in experiment [1], in experiment [2], in experiment [3], in experiment [4] and in experiment [5] was “inactive” in each case.
For the compound `Cc1ccc(-c2cc3ccccc3nc2N2CCOCC2)cc1`, the Potency entry in experiment [1], in experiment [2], in experiment [3], in experiment [4] and in experiment [5] was “inactive” in each case.
`O=C(CCSc1nc2ccccc2o1)N1CCOCC1`: the Potency entry in experiment [1], in experiment [2] and in experiment [4] was “inactive” each time. For the same compound, in experiment [3], the activation was 0.888% [at 17.1 µM, percent relative to cAMP agonist control]. In experiment [5], the activity change, negative = inhibition was -23.1% [at 30.8 µM].
For `CC1CN(C(=O)CCC(=O)NCc2cccc(Cl)c2)c2ccccc2S1` (stereo not given), the Potency entry in experiment [1], in experiment [2], in experiment [3], in experiment [4] and in experiment [5] was “inactive” in each case.
For the compound `CC(C)(C)n1cnc2cc(NCc3ccccc3Cl)ccc21`, the Potency in experiment [1] is 84.9 µM (active). The Potency entry in experiment [2], in experiment [3], in experiment [4] and in experiment [5] was “inactive” each time.
Consider `O=c1[nH]c(Nc2ccccc2)cc2ccccc12`, for which, in experiment [1], the Potency was 37.9 µM (active). For the same compound, the Potency result in experiment [2], in experiment [3], in experiment [4] and in experiment [5] was “inactive” throughout.
For the compound `C[C@H](c1ccccc1)N1C[C@@H](COCc2ccccc2)Oc2cc(N3CC[C@@H](O)C3)ccc2S1(=O)=O`, the Potency result in experiment [1], in experiment [2], in experiment [3], in experiment [4] and in experiment [5] was “inactive” throughout.
On to `Cc1cc(SCC(=O)c2ccc(O)c(O)c2)nc2ccccc12`, for which, in experiment [1], the Potency was 14.1 µM (active). For the same compound, the Potency entry in experiment [2] and in experiment [4] was “inactive” throughout. Also, the activation in experiment [3] is 11.2% [at 17.1 µM, percent relative to cAMP agonist control]. Also, the activity change, negative = inhibition in experiment [5] is -6.86% [at 30.8 µM].
For the compound `CCOc1cccc(C(=O)N(Cc2ccc(F)cc2)Cc2ccco2)c1`, the Potency result in experiment [1], in experiment [2], in experiment [3], in experiment [4] and in experiment [5] was “inactive” throughout.
Regarding `Cc1ccc(C(=O)c2coc3ccc(O)c(Cl)c23)cc1`, the Potency entry in experiment [1], in experiment [2], in experiment [3] and in experiment [5] was “inactive” in each case. In addition, the Potency in experiment [4] is 84.9 µM (active).
`N#C/C(=C\c1ccc(O)c(O)c1)C(=O)Nc1cccc2ncccc12`: in experiment [1], the Potency is 7.57 µM (active). Besides, the Potency entry in experiment [2], in experiment [3], in experiment [4] and in experiment [5] was “inactive” throughout.
For `N#C/C(=C\c1ccc(C(=O)O)cc1)c1nc2sc3c(c2c(=O)[nH]1)CCCC3`, the Potency result in experiment [1], in experiment [2] and in experiment [4] was “inactive” throughout. The activation in experiment [3] was 10.5% [at 17.1 µM, percent relative to cAMP agonist control]. Besides, the activity change, negative = inhibition in experiment [5] was 7.93% [at 30.8 µM].
